Measurements published in PubChem BioAssay AID1159580 (chemical genetic matrix, 2015).
Hit rate of the full screen: of about 5,500 compounds, about 2,000 (36%) were called active. Roughly 18% stayed inconclusive and do not appear here. No stated cut-off is given here; in the data, active means normalized growth mostly below about 0.91 (no sharp cut-off); inconclusive means no clear call, values can overlap the other calls; inactive means mostly above about 0.92. The list shows a part of the results.

Test: chemical genetic growth profiling, strain panel (AID 1159580);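 further: tested at 20 µM; growth read once vehicle control cultures reached saturation at 30 °C; 1 = growth at the plate median or of vehicle wells; lower values mean less growth of the strain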
Settings: growth OD

Measured: normalized growth

CCCCOc1cc(C(=O)NCCN(CC)CC)c2ccccc2n1
inactive: S. cerevisiae deletion strains, locus YJR075W, strain HOC1, active compounds read low 0.999 | S. cerevisiae deletion strains, locus YKL009W, strain mrt4, active compounds read low 1 | S. cerevisiae deletion strains, locus YKL068W, active compounds read low 0.994 | S. cerevisiae deletion strains, locus YKL085W, strain MDH1 (second series), active compounds read low 0.989 | S. cerevisiae deletion strains, locus YKL085W, strain MDH1, active compounds read low 0.989 | S. cerevisiae deletion strains, locus YKL160W, strain elf1, active compounds read low 0.964 | S. cerevisiae deletion strains, locus YKR001C, strain vps1, active compounds read low 1.01 | S. cerevisiae deletion strains, locus YKR026C, strain gcn3, active compounds read low 0.962 | S. cerevisiae deletion strains, locus YKR091W, strain srl3, active compounds read low 0.973 | S. cerevisiae deletion strains, locus YLL001W, strain dnm1, active compounds read low 0.939 | S. cerevisiae deletion strains, locus YLL026W, active compounds read low 0.981 | S. cerevisiae deletion strains, locus YLL041C, strain sdh2, active compounds read low 0.956 | S. cerevisiae deletion strains, locus YLR027C, strain aat2, active compounds read low 0.97 | S. cerevisiae deletion strains, locus YLR039C, strain RIC1, active compounds read low 1.13 | S. cerevisiae deletion strains, locus YLR058C, strain SHM2, active compounds read low 1.01 | S. cerevisiae deletion strains, locus YLR102C, strain apc9, active compounds read low 0.99 | S. cerevisiae deletion strains, locus YLR113W, strain HOG1, active compounds read low 1.02 | S. cerevisiae deletion strains, locus YLR221C, strain rsa3, active compounds read low 1.02 | S. cerevisiae deletion strains, locus YLR258W, strain gsy2, active compounds read low 1 | S. cerevisiae deletion strains, locus YLR262C, strain YPT6 (second series), active compounds read low 0.956 | S. cerevisiae deletion strains, locus YLR262C, strain YPT6, active compounds read low 1.14 | S. cerevisiae deletion strains, locus YLR268W, strain sec22, active compounds read low 1 | S. cerevisiae deletion strains, locus YLR320W, strain mms22, active compounds read low 1.02 | S. cerevisiae deletion strains, locus YLR330W, strain CHS5, active compounds read low 1.01 | S. cerevisiae deletion strains, locus YLR342W, strain FKS1 (second series), active compounds read low 1.02 | S. cerevisiae deletion strains, locus YLR342W, strain FKS1, active compounds read low 0.957 | S. cerevisiae deletion strains, locus YLR357W, strain rsc2, active compounds read low 0.94 | S. cerevisiae deletion strains, locus YLR370C, strain arc18, active compounds read low 0.971 | S. cerevisiae deletion strains, locus YLR371W, strain rom2, active compounds read low 0.99 | S. cerevisiae deletion strains, locus YLR384C, strain iki3, active compounds read low 0.959 | S. cerevisiae deletion strains, locus YLR418C, strain cdc73, active compounds read low 0.984 | S. cerevisiae deletion strains, locus YML016C, strain PPZ1, active compounds read low 1.01 | S. cerevisiae deletion strains, locus YML032C, strain rad52, active compounds read low 0.989 | S. cerevisiae deletion strains, locus YML120C, strain ndi1, active compounds read low 0.969 | S. cerevisiae deletion strains, locus YML124C, strain tub3, active compounds read low 0.994 | S. cerevisiae deletion strains, locus YMR058W, strain fet3, active compounds read low 0.968 | S. cerevisiae deletion strains, locus YMR078C, strain ctf18, active compounds read low 0.991 | S. cerevisiae deletion strains, locus YMR125W, strain sto1, active compounds read low 0.931 | S. cerevisiae deletion strains, locus YMR129W, active compounds read low 0.982 | S. cerevisiae deletion strains, locus YMR205C, strain PFK2, active compounds read low 0.972 | S. cerevisiae deletion strains, locus YMR223W, strain ubp8, active compounds read low 0.987 | S. cerevisiae deletion strains, locus YMR231W, strain pep5, active compounds read low 0.96 | S. cerevisiae deletion strains, locus YMR263W, strain SAP30, active compounds read low 1 | S. cerevisiae deletion strains, locus YMR307W, strain GAS1, active compounds read low 1.1 | S. cerevisiae deletion strains, locus YNL067W, strain RPL9B, active compounds read low 0.995 | S. cerevisiae deletion strains, locus YNL071W, strain lat1, active compounds read low 0.985 | S. cerevisiae deletion strains, locus YNL128W, strain TEP1, active compounds read low 1 | S. cerevisiae deletion strains, locus YNL153C, strain GIM3, active compounds read low 0.994 | S. cerevisiae deletion strains, locus YNL183C, strain NPR1, active compounds read low 0.975 | S. cerevisiae deletion strains, locus YNL209W, strain ssb2, active compounds read low 0.985 | S. cerevisiae deletion strains, locus YNL233W, strain BNI4, active compounds read low 0.997 | S. cerevisiae deletion strains, locus YNL248C, strain rpa49, active compounds read low 0.979 | S. cerevisiae deletion strains, locus YNL250W, strain rad50, active compounds read low 0.996 | S. cerevisiae deletion strains, locus YNL271C, strain bni1, active compounds read low 0.991 | S. cerevisiae deletion strains, locus YNL298W, strain CLA4, active compounds read low 0.998 | S. cerevisiae deletion strains, locus YNL307C, strain MCK1, active compounds read low 0.984 | S. cerevisiae deletion strains, locus YNL322C, strain KRE1 (second series), active compounds read low 0.951 | S. cerevisiae deletion strains, locus YNL322C, strain KRE1, active compounds read low 1 | S. cerevisiae deletion strains, locus YNR049C, strain mso1, active compounds read low 0.967 | S. cerevisiae deletion strains, locus YNR052C, strain pop2, active compounds read low 0.985 | S. cerevisiae deletion strains, locus YOL012C, strain htz1 0.896 | S. cerevisiae deletion strains, locus YOL147C, strain pex11, active compounds read low 0.998 | S. cerevisiae deletion strains, locus YOR001W, strain rrp6, active compounds read low 0.935 | S. cerevisiae deletion strains, locus YOR061W, strain CKA2, active compounds read low 1.01 | S. cerevisiae deletion strains, locus YOR069W, strain VPS5, active compounds read low 1 | S. cerevisiae deletion strains, locus YOR070C, strain gyp1, active compounds read low 0.991 | S. cerevisiae deletion strains, locus YOR080W, strain dia2, active compounds read low 0.962 | S. cerevisiae deletion strains, locus YOR083W, strain WHI5, active compounds read low 0.967 | S. cerevisiae deletion strains, locus YOR106W, strain vam3, active compounds read low 0.966 | S. cerevisiae deletion strains, locus YOR136W, strain idh2, active compounds read low 0.998 | S. cerevisiae deletion strains, locus YOR144C, strain elg1, active compounds read low 0.992 | S. cerevisiae deletion strains, locus YOR184W, strain ser1, active compounds read low 0.995 | S. cerevisiae deletion strains, locus YOR231W, strain MKK1, active compounds read low 1.03 | S. cerevisiae deletion strains, locus YOR265W, strain rbl2, active compounds read low 0.976 | S. cerevisiae deletion strains, locus YOR270C, strain vph1, active compounds read low 0.933 | S. cerevisiae deletion strains, locus YOR290C, strain snf2, active compounds read low 0.977 | S. cerevisiae deletion strains, locus YOR316C, strain cot1, active compounds read low 0.996 | S. cerevisiae deletion strains, locus YPL051W, strain arl3, active compounds read low 0.989 | S. cerevisiae deletion strains, locus YPL055C, strain LGE1, active compounds read low 1.02 | S. cerevisiae deletion strains, locus YPL078C, strain atp4, active compounds read low 0.936 | S. cerevisiae deletion strains, locus YPL106C, strain sse1, active compounds read low 0.921 | S. cerevisiae deletion strains, locus YPL240C, strain hsp82, active compounds read low 0.962 | S. cerevisiae deletion strains, locus YPL256C, strain CLN2, active compounds read low 1.01 | S. cerevisiae deletion strains, locus YPR119W, strain clb2, active compounds read low 0.994 | S. cerevisiae deletion strains, locus YPR141C, strain kar3, active compounds read low 1 | S. cerevisiae deletion strains, locus YPR163C, strain tif3, active compounds read low 1 | S. cerevisiae deletion strains, locus YPR167C, strain met16, active compounds read low 0.986 | S. cerevisiae deletion strains, strain wtn01, active compounds read low 1.02 | S. cerevisiae strains, strain wild type, active compounds read low 1
